# Measurements reported in the supplement of paper PMC8975748.
# Structures can show the parent of a compound that is named as a salt.
# System: Saccharomyces cerevisiae BY4741 SeMeCo community
# Test: z-score of subpopulation abundance vs DMSO median, subpopulation auxotrophic for U; higher = larger share of this subpopulation than in DMSO controls
# Conditions: 10 µM; 24 h; SM minimal medium; subpopulation (auxotrophy): U
# Method: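 Fluorescent four-plasmid SeMeCo (self-establishing metabolically cooperating S. cerevisiae BY4741 community; plasmids pH-mRuby2, pL-mWasabi, pU-eCFP, pM-TagRFP657) was grown 24 h in minimal SM medium with each Selleck FDA-approved drug at 10 µM in 384-well plates. Cells were fixed and imaged by high-content confocal microscopy. For each auxotrophic subpopulation (and the prototroph), a z-score gives the deviation from the DMSO vehicle-control population median.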
row,Compound,z-score of subpopulation abundance
1,O=C(O)c1cc(=O)c2c(OCC(O)COc3cccc4oc(C(=O)O)cc(=O)c34)cccc2o1 [Disodium Cromoglycate],0.66
2,NC(=N\CCCCCC/N=C(N)/N=C(\N)Nc1ccc(Cl)cc1)/N=C(\N)Nc1ccc(Cl)cc1 [Chlorhexidine diacetate],-0.99
3,Oc1c(Cl)cc(Cl)c2cccnc12 [Chloroxine],-1.29
4,CN(C)CCC=C1c2ccccc2C=Cc2ccccc21 [Cyclobenzaprine HCl],1.16
5,CO[C@H]1C[C@@H]2CC[C@@H](C)[C@@](O)(O2)C(=O)C(=O)N2CCCC[C@H]2C(=O)O[C@H]([C@H](C)C[C@@H]2CC[C@@H](O)[C@H](OC)C2)CC(=O)[C@H](C)/C=C(\C)[C@@H](O)[C@@H](OC)C(=O)[C@H](C)C[C@H](C)/C=C/C=C/C=C/1C [Rapamycin (Sirolimus)],3.85
6,CN(C)CCc1c[nH]c2ccc(C[C@H]3COC(=O)N3)cc12 [Zolmitriptan],-0.08
7,CC(=O)O[C@H]1C[C@@]2(C)[C@@H](C[C@@H](O)[C@H]3[C@@]4(C)CC[C@@H](O)[C@@H](C)[C@@H]4CC[C@@]32C)/C1=C(\CCC=C(C)C)C(=O)O [Fusidate Sodium],0.34
8,O=C(O[C@H]1CN2CCC1CC2)N1CCc2ccccc2[C@@H]1c1ccccc1 [Solifenacin succinate],0.4
9,CC(C(=O)O)c1ccc2c(c1)CC(=O)c1ccccc1S2 (stereo not given) [Zaltoprofen],0.2
10,Cc1nnc(NS(=O)(=O)c2ccc(N)cc2)s1 [Sulfamethizole],-0.15
11,CC[C@H]1OC(=O)[C@H](C)[C@@H](O[C@H]2C[C@@](C)(OC)[C@@H](O)[C@H](C)O2)[C@H](C)[C@@H](O[C@@H]2O[C@H](C)C[C@H](N(C)C)[C@H]2O)[C@](C)(O)C[C@@H](C)[C@@H]2N[C@@H](COCCOC)O[C@H]([C@H]2C)[C@]1(C)O [Dirithromycin],0.26
12,OCCN1CCN(CCCN2c3ccccc3Sc3ccc(Cl)cc32)CC1 [Perphenazine],0.29
13,C[C@]1(Cn2ccnn2)[C@H](C(=O)O)N2C(=O)C[C@H]2S1(=O)=O [Tazobactam],0.75
14,CN[C@@H]1[C@H](O[C@H]2[C@H](O[C@H]3[C@H](O)[C@@H](O)[C@H](N=C(N)N)[C@@H](O)[C@@H]3N=C(N)N)O[C@@H](C)[C@]2(O)C=O)O[C@@H](CO)[C@H](O)[C@H]1O [Streptomycin sulfate],1.16
15,COc1ccc2cc(CCC(C)=O)ccc2c1 [Nabumetone],0.54
16,CCOc1ccc2ccccc2c1C(=O)N[C@@H]1C(=O)N2[C@@H]1SC(C)(C)[C@@H]2C(=O)O [Nafcillin Sodium],-0.63
17,CC/C=C(\C(=O)N[C@@H]1C(=O)N2C(C(=O)OCOC(=O)C(C)(C)C)=C(COC(N)=O)CS[C@H]12)c1csc(N)n1 [Cefcapene Pivoxil Hydrochloride],0.38
18,N#Cc1ccc2[nH]cc(CCCCN3CCN(c4ccc5oc(C(N)=O)cc5c4)CC3)c2c1 [Vilazodone HCl],-0.4
19,N[C@@H](CCC(=O)O)C(=O)O [(S)-Glutamic acid],0.05
20,Clc1ccc(CSC(Cn2ccnc2)c2ccc(Cl)cc2Cl)cc1 (stereo not given) [Sulconazole Nitrate],1.17

row,Compound,z-score of subpopulation abundance
1,COc1cccc2c1C(=O)c1c(O)c3c(c(O)c1C2=O)C[C@@](O)(C(=O)CO)C[C@@H]3O[C@H]1C[C@H](N)[C@@H](O)[C@H](C)O1 [Epirubicin HCl],1.23
2,CCOC(=O)C1=C(C)NC(C)=C(C(=O)OCC)C1c1ccccc1/C=C/C(=O)OC(C)(C)C [Lacidipine],-3.36
3,CCC[C@@H]1C[C@@H](C(=O)N[C@@H]([C@H]2O[C@H](SC)[C@H](O)[C@@H](O)[C@H]2O)[C@@H](C)O)N(C)C1 [Lincomycin HCl],-0.24
4,O=c1[nH]c(=O)n([C@H]2C[C@H](O)[C@@H](CO)O2)cc1/C=C/Br [Brivudine],0.12
5,CS(=O)(=O)c1ccc([C@@H](O)[C@@H](CO)NC(=O)C(Cl)Cl)cc1 [Thiamphenicol],0.59
6,CN(CCN1CCC(OC(=O)Nc2ccccc2-c2ccccc2)CC1)C(=O)c1ccc(CN2CCC(C(N)=O)CC2)cc1 [Revefenacin],0.17
7,O=C(N[C@H](CO)[C@H](O)c1ccc([N+](=O)[O-])cc1)C(Cl)Cl [Chloramphenicol],-0.21
8,CC#C[C@]1(O)CC[C@H]2[C@@H]3CCC4=CC(=O)CCC4=C3[C@@H](c3ccc(N(C)C)cc3)C[C@@]21C [Mifepristone],-0.36
9,CCC1(C)CC(=O)NC1=O (stereo not given) [Ethosuximide],0.64
10,COC(=O)C1=C(C)NC(C)=C(C(=O)OC2CCCN(Cc3ccccc3)C2)C1c1cccc([N+](=O)[O-])c1 (stereo not given) [Benidipine HCl],-1.06
11,C[C@@H](O)[C@H]1C(=O)N2C(C(=O)OCOC(=O)C(C)(C)C)=C(SC3CN(C4=NCCS4)C3)[C@H](C)[C@H]12 [Tebipenem Pivoxil],0.02
12,CC(C)COCC(CN(Cc1ccccc1)c1ccccc1)N1CCCC1 (stereo not given) [Bepridil hydrochloride],-0.09
13,Cc1cc(=O)n(-c2ccccc2)n1C [Antipyrine],-0.44
14,COC(=O)Nc1nc2cc(C(=O)c3ccc(F)cc3)ccc2[nH]1 [Flubendazole],-0.99
15,C[C@@H](O)[C@H]1C(=O)N2C(C(=O)O)=C(S[C@@H]3CN[C@H](C(=O)Nc4cccc(C(=O)O)c4)C3)[C@H](C)[C@H]12 [Ertapenem sodium],-0.15
16,CC(C(=O)O)c1ccc(C(=O)c2cccs2)cc1 (stereo not given) [Suprofen],-0.1
17,O=C(c1ccccc1)c1ccc2n1CCC2C(=O)O (stereo not given) [Ketorolac tromethamine salt],-0.92
18,O=C1CCc2cc(OCCCCc3nnnn3C3CCCCC3)ccc2N1 [Cilostazol],-0.86
19,C=C[C@]1(C)C[C@@H](OC(=O)CS[C@@H]2C[C@H]3CC[C@@H](C2)N3C)[C@]2(C)[C@H](C)CC[C@]3(CCC(=O)[C@H]32)[C@@H](C)[C@@H]1O [Retapamulin],0.79
20,C[n+]1ccccc1/C=N/O [Pralidoxime chloride],1.25
